Assay outcomes deposited in PubChem by several laboratories.
dFosB act-1 – activators of delta FosB homodimer, primary screen, biochemical, fluorescence polarization, TAMRA-CDK5 oligo, single point | Protein FosB (Mus musculus), P13346 | purified delta FosB; percent of positive-control signal above neutral wells | activation, % at 25 µM | 0.99% of 340,000 active | AID 493131, 2011;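 active = mean activation above about 17%, with every replicate also reaching it, limit read from the data, passing the limit was not always enough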
Target sequence (P13346 whole entry, looked up): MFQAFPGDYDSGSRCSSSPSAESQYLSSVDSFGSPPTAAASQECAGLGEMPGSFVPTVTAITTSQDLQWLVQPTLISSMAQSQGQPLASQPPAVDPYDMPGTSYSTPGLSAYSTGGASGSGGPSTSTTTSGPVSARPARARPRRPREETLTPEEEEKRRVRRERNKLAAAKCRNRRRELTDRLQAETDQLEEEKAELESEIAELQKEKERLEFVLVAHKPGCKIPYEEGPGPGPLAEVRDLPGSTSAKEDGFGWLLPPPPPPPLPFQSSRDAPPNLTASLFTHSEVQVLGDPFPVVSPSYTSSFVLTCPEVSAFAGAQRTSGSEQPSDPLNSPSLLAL
Efa HMGR inh – inhibitors of E. faecalis class II HMGR, primary screen, biochemical, Enterococcus faecalis; HMG-CoA reductase (Enterococcus faecalis, mvaE); 0.41% of 190,000 active; purified E. faecalis HMGR, NADPH absorbance 340 nm kinetic; AID 1066, 2008; inhibition, % at 10 µM;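 active = inhibition above a set limit, the median over all tested compounds plus 3 SD, cut at about 9.5% in these data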;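 also: enzyme runs in reverse so mevalonate oxidation gives rising NADPH absorbance; 0% = complete reaction with DMSO and 100% = background rate lacking mevalonate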
p47phox inh – p47phox/p22phox peptide binding inhibitors, primary screen, biochemical, uHTS, NADPH oxidase regulatory subunit. fluorescence polarization, 2 h. 0.53% of 220,000 active. inhibition, % at 24.7 µM. AID 1274, 2008;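 active = inhibition above about 30%, limit read from the data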;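 also: 0% = p47phox with labelled peptide and 100% = labelled peptide alone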
14-3-3 Bad PPI – inhibitors of 14-3-3 zeta/Bad binding, primary screen, biochemical, TR-FRET, bovine 14-3-3 zeta. 14-3-3 protein zeta/delta (Bos taurus), P63103. TR-FRET 14-3-3zeta/Dy647-pBad peptide displacement, 1 h. inhibition, % at 21.7 µM. 0.71% of 220,000 active. AID 781, 2007;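 active = inhibition above about 70%, limit read from the data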;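 also: 0% = full 14-3-3 plus peptide FRET controls and 100% = background without 14-3-3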
Target sequence (P63103 whole entry, looked up): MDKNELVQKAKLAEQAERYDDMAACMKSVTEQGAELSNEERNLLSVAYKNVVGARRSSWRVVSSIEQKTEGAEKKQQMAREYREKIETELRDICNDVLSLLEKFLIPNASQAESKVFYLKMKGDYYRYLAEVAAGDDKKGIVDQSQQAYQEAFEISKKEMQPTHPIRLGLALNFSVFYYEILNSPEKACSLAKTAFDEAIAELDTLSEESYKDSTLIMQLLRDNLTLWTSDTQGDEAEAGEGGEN
dFosB act-2 – activators of mouse delta FosB DNA binding, confirmation, biochemical, fluorescence polarization, TAMRA-CDK5 oligo, cherry-picked samples. shares compounds with dFosB act-1. activation, % at 24.9 µM. 2,400 tested, under 10 active. purified delta FosB; normalised: neutral wells 0, positive control 100;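 active = highest replicate activation at or above 34% and every replicate reaching that threshold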;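 also: higher polarization means more probe DNA bound by delta FosB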
Numbers without * were called inactive; ? = inconclusive; . = not tested or not shown. Rows were chosen to be rich in hits. Some 1.9% of all compounds tested hit in one or more screens of this group.

SMILES	dFosB act-1	Efa HMGR inh	p47phox inh	14-3-3 Bad PPI	dFosB act-2
c1ccc2[nH]c(CSc3nnc(-c4ccncc4)o3)nc2c1	2.5	-1.8	-8.0	7.3	.
CCN(CC)CCN1C(=O)c2cccc3cc(N)cc(c23)C1=O	24.1*	.	17.1	-8.4	-4.3
CN(C)c1nc(NCc2ccccc2)nc(N/N=C/c2ccc(Cl)cc2Cl)n1	17.4*	2.1	-10.3	3.3	5.0
N=C1/C(=C/c2ccc(-c3cccc(C(=O)O)c3)o2)C(=O)N=C2SC(CC(=O)N3CCOCC3)=NN12	-8.7	.	.	.	.
COc1cc(S(=O)(=O)NCc2ccncc2)c(OC)cc1C	7.9	.	.	.	.
Cc1cc(Nc2cccc(Cl)c2)nc(NCc2ccccc2)n1	40.9*	-1.6	-54.0	-0.5	-1.4
COc1ccc(CN2CCN(S(=O)(=O)c3ccc(NC(C)=O)cc3)CC2)cc1OC	-6.4	-6.8	-3.9	67.7	.
C(=N\Nc1nc(Nc2ccccc2)nc(Nc2ccccc2)n1)/c1cccnc1	65.3*	-5.3	-39.5	-12.2	-0.2
CCOC(=O)c1cn2nc(Oc3ccc(NC(C)=O)cc3)ccc2n1	-2.1	.	-7.5	2.0	.
CC(=O)C1=C(O)C(=O)N(CO)C1c1ccccc1F (stereo not drawn)	-1.4	-1.3	0.1	1.0	.
NC(=O)CN1CCN(CCN2C(=O)c3cccc4cccc(c34)C2=O)CC1	24.0*	.	.	.	-8.9
COc1ccc(NC(=O)CSc2nnc(NC(=O)C3CCC3)s2)cc1	-2.3	.	.	.	.
C/C=C/c1ccc(OCC(=O)NCc2ccccc2OC)c(OC)c1	-6.6	-0.6	-6.2	-14.8	.
O=C(NNC(=O)c1c(O)c2ccccc2[nH]c1=O)c1ccccc1	83.0*	.	.	.	-0.2
CCOc1ccc(-n2nnc3c(=O)n(CC(=O)N4CCCc5ccccc54)cnc32)cc1	-25.5	-3.9	-5.8	8.4	.
COc1ccc(C(=O)Nc2nc3cc(OC)c(OC)cc3c(=O)[nH]2)cc1	24.5*	3.3	-4.7	4.4	0.4
Cc1cccc(NC(=O)Cn2cc(C(=O)C3CC3)c3ccccc32)c1C	21.2*	.	.	.	1.8
Cc1nc2cc(C(=O)OCC(=O)NC34CC5CC(CC(C5)C3)C4)ccc2n1-c1ccccc1	65.4*	-0.4	-39.1	11.4	-0.7
CC(O)CNCCOc1ccccc1OCc1ccccc1 (stereo not drawn)	-8.3	-9.9	-3.1	44.8	.
CN1CCc2cc3c(c4c2[C@H]1[C@H](O)c1ccccc1-4)OCO3	31.6*	0.4	11.1	1.5	-0.8
CCNc1cc2n(c(=O)n1)CCc1cc(OC)c(OC)cc1-2	-2.2	-5.2	-8.3	10.5	.
O=C(Nc1nnc(-c2cccs2)s1)c1cccc(F)c1	36.1*	-6.0	1.5	-8.2	-5.5
O=C(CCC(=O)Nc1ccc(F)cc1)N/N=C/c1ccc(Br)cc1	7.4	.	.	.	.
COc1ccc(-n2nnc3c(=O)n(CC(=O)N4CCCc5ccccc54)cnc32)cc1	34.8*	.	.	.	2.6
Cc1ccc(NC(=O)c2ncn(CC(=O)NCc3nc4ccccc4[nH]3)n2)cc1C	46.7*	.	.	.	-6.8
SMILES	dFosB act-1	Efa HMGR inh	p47phox inh	14-3-3 Bad PPI	dFosB act-2
COc1ccc(/C=C/C(=O)NC(=S)Nc2ccccc2)cc1OC	32.9*	.	.	.	-0.3
O=C(NCCC1=CCCCC1)c1cc(S(=O)(=O)N2CCOCC2)c(Cl)cc1Cl	18.6*	.	.	.	-2.7
Cc1cc(C)nc(N/N=C/c2cccc(Cl)c2)n1	-2.0	-1.1	-4.9	-21.9	.
CCS(=O)(=O)Nc1ccc(-c2nnc(SCC(=O)c3ccc(NC(C)=O)c(OC)c3)o2)cc1	33.6*	4.0	1.0	22.1	8.2
Cc1ccc(C(=O)c2oc3ccccc3c2NC(=O)c2cc(-c3ccccc3O)n[nH]2)cc1	30.9*	-2.1	-25.2	-16.4	-4.8
Cc1cc(C)c(/C=N/NC(=O)c2nnn(-c3nonc3N)c2CN2CCC(C)CC2)c(C)c1	-24.4	.	.	.	.
O=C(NC(C1CC1)C1CC1)C1CCC(=O)N(CCCN2CCCC2=O)C1 (stereo not drawn)	1.4	.	.	.	.
COc1ccc(/C=N/NC(=O)c2cccc([N+](=O)[O-])c2)cc1O	-7.4	1.7	-11.8	0.2	.
Cc1sc2ncn(CC(=O)N3CCCCC3)c(=O)c2c1S(=O)(=O)N1CCC(C)CC1	3.2	.	.	.	.
O=C(CSc1nc(-c2ccccc2)c(-c2ccccc2)[nH]1)Nc1ccc2c(c1)OCO2	0.4	-2.9	-32.0	2.3	.
COc1ccc(N2C(=O)C(CC(=O)Nc3ccc(Cl)cc3)N(NC(=O)c3cccc(F)c3)C2=S)cc1 (stereo not drawn)	25.2*	.	-16.2	-1.9	-6.1
C(=N\Nc1nc(Nc2ccccc2)nc(Nc2ccccc2)n1)/c1ccncc1	14.3	-0.9	7.2	4.0	.
CN(C)CCCN(C(=O)c1ccc2c(c1)CCCC2)c1nc2cc3c(cc2s1)OCO3	25.5*	.	.	.	1.7
Cc1cccc(Nc2nc(N)nc(-c3oc4ccccc4c3C)n2)c1	78.5*	.	-29.1	0.9	-0.6
O=C(NCc1cccnc1)Nc1cccc(F)c1	-2.9	0.2	8.8	-5.5	.
Cc1nc(SCC(=O)NC(C)c2ccccc2)c2oc3ccccc3c2n1 (stereo not drawn)	34.5*	0.6	20.7	37.0	3.1
CCN1C(=O)[C@H]2[C@@H](c3ccc(C)cc3)N3C(=O)N(c4cccc(Cl)c4)C(=O)[C@@]3(CC)[C@H]2C1=O	-6.6	.	.	.	.
O=c1cc(/N=C/c2coc3c(ccc4ccccc43)c2=O)[nH]c(=S)[nH]1	43.3*	-5.6	-1.5	-7.5	-1.2
O=C(CCc1nc2ccccc2[nH]c1=O)OCc1ccc(S(=O)(=O)N2CCOCC2)cc1	-2.5	-3.4	-7.3	2.0	.
COc1ccc(NC(=O)CN2C(=O)NC3(CC(C)CC(C)(C)C3)C2=O)cc1S(=O)(=O)N1CCCCC1 (stereo not drawn)	-16.8	.	.	.	.
O=C(N/N=C/c1ccc2c(c1)OCO2)c1cccc(NC(=O)c2ccccc2Cl)c1	21.3*	.	.	.	3.6
COc1ccc(CNC(=O)CSc2nnc3c(n2)[nH]c2ccc(OC)cc23)cc1	40.0*	.	.	.	-2.0
Cc1nc(SCc2ccc(Cl)cc2)ncc1C(=O)O	-0.1	-3.9	5.4	-5.2	.
Cc1ccc(N2CC(=O)N(NC(=O)Nc3ccc(Cl)c(Cl)c3)CC2=O)cc1	?	.	-10.4	-3.8	.
Cc1ccc(NC(=O)c2ccc3nc(N4CCOCC4)sc3c2)c(Cl)c1	141.2*	.	.	.	-0.1
Cc1[nH]n(-c2cccc3ccccc23)c(=O)c1/C=N/c1sc2c(c1C#N)CCC2	-8.6	1.1	-6.0	7.7	.
O=S(=O)(c1cccc(F)c1)N1CCN(C(=S)NCC2CCCO2)CC1 (stereo not drawn)	0.4	.	.	.	.
CN(CC1CCCN(CCc2ccccc2F)C1)C(=O)c1ccoc1 (stereo not drawn)	-1.7	.	.	.	.
COc1ccc(Cl)cc1NC(=O)c1nnn(CC(=O)Nc2ccc3c(c2)OCO3)c1N	21.1*	.	.	.	-1.6
Cc1cc(S(=O)(=O)N2CCN(CC(=O)NC(C)(C#N)C3CC3)CC2)ccc1Br (stereo not drawn)	-2.1	.	.	.	.
